Source: ChEMBL document CHEMBL1961873, “Compounds: GSK PKIS; Assays: Nanosyn kinase panel” (2012)

Columns and labels:
[1] = target: 5'-AMP-activated protein kinase catalytic subunit alpha-2 (Homo sapiens) (UniProt P54646); details: at 1 µM
[2] = target: T1, NUAK family SNF1-like kinase 1 (Homo sapiens) (UniProt O60285); details: at 0.1 µM
T1 sequence (whole entry): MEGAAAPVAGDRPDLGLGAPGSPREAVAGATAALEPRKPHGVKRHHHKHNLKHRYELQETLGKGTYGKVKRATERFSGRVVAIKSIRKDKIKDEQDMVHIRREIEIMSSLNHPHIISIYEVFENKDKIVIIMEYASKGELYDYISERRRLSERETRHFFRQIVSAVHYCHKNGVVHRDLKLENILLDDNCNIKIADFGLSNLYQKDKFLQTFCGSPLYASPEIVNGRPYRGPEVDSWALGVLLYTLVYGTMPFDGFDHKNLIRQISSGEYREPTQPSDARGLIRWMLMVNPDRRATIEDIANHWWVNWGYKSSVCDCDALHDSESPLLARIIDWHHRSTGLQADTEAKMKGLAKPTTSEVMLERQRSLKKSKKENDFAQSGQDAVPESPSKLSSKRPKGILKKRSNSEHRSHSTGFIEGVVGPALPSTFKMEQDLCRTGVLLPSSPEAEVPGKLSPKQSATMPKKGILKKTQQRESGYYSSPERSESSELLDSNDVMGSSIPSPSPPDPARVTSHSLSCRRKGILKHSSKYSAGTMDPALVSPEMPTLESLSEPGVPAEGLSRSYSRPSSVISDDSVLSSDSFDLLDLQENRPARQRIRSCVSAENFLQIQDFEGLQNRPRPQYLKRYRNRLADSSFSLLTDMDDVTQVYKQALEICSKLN

[3] = target: T1, NUAK family SNF1-like kinase 1 (Homo sapiens); details: at 1 µM
[4] = target: T2, Serine/threonine-protein kinase BRSK1 (Homo sapiens) (UniProt Q8TDC3); details: at 0.1 µM
T2 sequence (whole entry): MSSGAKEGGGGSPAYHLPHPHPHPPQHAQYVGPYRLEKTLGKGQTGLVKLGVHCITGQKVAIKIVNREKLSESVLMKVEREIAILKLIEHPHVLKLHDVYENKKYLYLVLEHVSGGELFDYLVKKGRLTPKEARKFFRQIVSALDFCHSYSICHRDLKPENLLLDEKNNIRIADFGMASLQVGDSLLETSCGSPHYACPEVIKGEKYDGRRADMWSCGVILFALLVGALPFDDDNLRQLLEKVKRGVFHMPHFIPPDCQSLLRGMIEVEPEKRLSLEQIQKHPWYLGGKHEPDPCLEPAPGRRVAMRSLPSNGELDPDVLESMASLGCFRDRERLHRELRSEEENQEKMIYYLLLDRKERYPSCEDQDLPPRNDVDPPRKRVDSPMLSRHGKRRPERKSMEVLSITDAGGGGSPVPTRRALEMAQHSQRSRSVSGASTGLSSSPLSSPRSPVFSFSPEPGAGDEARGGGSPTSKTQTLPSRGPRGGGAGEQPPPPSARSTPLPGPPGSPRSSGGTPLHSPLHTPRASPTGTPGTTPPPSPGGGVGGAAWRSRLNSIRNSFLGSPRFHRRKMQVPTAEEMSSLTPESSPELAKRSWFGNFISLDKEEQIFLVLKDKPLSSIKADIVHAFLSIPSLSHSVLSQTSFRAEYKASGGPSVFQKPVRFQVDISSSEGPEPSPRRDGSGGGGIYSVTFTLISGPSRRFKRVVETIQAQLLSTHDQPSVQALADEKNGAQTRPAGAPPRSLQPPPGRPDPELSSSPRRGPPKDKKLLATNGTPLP

[5] = target: T2, Serine/threonine-protein kinase BRSK1 (Homo sapiens); details: at 1 µM
[6] = target: T3, Serine/threonine-protein kinase BRSK2 (Homo sapiens) (UniProt Q8IWQ3); details: at 0.1 µM
T3 sequence (whole entry): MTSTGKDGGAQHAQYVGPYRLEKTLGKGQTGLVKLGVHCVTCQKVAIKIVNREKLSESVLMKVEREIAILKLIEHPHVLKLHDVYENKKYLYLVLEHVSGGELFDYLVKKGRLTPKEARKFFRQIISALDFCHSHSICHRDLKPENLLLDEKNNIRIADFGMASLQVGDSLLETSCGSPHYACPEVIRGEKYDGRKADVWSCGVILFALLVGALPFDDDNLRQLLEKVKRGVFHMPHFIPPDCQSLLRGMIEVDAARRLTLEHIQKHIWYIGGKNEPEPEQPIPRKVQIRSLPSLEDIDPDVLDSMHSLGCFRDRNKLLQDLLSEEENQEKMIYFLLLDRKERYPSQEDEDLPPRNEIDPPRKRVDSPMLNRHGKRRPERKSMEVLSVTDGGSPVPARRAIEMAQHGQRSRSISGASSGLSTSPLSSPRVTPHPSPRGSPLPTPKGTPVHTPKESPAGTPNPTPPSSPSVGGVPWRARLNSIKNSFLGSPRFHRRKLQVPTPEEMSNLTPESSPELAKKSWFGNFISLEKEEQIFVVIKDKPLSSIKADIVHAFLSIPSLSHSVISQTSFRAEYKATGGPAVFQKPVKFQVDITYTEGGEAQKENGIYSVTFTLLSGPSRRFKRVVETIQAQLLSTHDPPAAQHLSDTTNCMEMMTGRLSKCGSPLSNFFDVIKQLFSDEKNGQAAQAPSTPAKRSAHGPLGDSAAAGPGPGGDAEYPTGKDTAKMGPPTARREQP

[7] = target: T3, Serine/threonine-protein kinase BRSK2 (Homo sapiens); details: at 1 µM
[8] = target: Calcium/calmodulin-dependent protein kinase type 1D (Homo sapiens) (UniProt Q8IU85); details: at 0.1 µM
[9] = target: Calcium/calmodulin-dependent protein kinase type 1D (Homo sapiens) (UniProt Q8IU85); details: at 1 µM
[10] = target: Calcium/calmodulin-dependent protein kinase type II subunit alpha (Homo sapiens) (UniProt Q9UQM7); details: at 0.1 µM
[11] = target: Calcium/calmodulin-dependent protein kinase type II subunit alpha (Homo sapiens) (UniProt Q9UQM7); details: at 1 µM
[12] = target: Calcium/calmodulin-dependent protein kinase type II subunit delta (Homo sapiens) (UniProt Q13557); details: at 0.1 µM
[13] = target: Calcium/calmodulin-dependent protein kinase type II subunit delta (Homo sapiens) (UniProt Q13557); details: at 1 µM
[14] = target: T4, Calcium/calmodulin-dependent protein kinase type IV (Homo sapiens) (UniProt Q16566); details: at 0.1 µM
T4 sequence (whole entry): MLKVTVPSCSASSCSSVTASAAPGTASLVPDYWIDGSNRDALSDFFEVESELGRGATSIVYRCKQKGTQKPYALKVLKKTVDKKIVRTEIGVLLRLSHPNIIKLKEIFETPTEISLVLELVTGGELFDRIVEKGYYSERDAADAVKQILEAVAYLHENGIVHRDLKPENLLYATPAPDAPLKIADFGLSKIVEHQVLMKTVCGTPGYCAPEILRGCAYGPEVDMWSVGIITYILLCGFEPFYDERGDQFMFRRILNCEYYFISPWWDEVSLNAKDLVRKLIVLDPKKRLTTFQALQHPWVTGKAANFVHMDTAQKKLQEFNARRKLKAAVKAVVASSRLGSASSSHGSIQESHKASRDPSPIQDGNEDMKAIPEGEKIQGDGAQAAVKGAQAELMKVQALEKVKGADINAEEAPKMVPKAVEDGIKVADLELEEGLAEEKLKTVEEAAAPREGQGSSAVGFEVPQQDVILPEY

[15] = target: T4, Calcium/calmodulin-dependent protein kinase type IV (Homo sapiens); details: at 1 µM
[16] = target: T5, Serine/threonine-protein kinase Chk1 (Homo sapiens) (UniProt O14757); details: at 0.1 µM
T5 sequence (whole entry): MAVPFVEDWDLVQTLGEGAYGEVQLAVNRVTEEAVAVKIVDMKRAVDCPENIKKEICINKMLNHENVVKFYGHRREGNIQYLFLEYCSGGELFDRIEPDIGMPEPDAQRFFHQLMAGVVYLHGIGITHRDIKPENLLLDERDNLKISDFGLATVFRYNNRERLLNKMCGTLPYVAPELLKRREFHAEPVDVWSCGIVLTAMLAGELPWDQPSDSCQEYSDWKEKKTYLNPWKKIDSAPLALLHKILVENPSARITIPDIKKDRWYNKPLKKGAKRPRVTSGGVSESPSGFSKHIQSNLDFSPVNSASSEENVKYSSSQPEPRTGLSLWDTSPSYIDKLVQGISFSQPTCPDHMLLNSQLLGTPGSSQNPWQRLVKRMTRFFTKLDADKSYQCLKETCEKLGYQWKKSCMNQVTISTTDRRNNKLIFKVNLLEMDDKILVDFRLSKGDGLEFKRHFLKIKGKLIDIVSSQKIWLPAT

[17] = target: T5, Serine/threonine-protein kinase Chk1 (Homo sapiens); details: at 1 µM
[18] = target: Serine/threonine-protein kinase Chk2 (Homo sapiens) (UniProt O96017); details: at 0.1 µM
[19] = target: Serine/threonine-protein kinase Chk2 (Homo sapiens) (UniProt O96017); details: at 1 µM
[20] = target: Death-associated protein kinase 1 (Homo sapiens) (UniProt P53355); details: at 0.1 µM;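 further: reported figure is the mean inhibition of DAPK1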
Death-associated protein kinase 1 (Homo sapiens), sequence (P53355 whole entry, looked up): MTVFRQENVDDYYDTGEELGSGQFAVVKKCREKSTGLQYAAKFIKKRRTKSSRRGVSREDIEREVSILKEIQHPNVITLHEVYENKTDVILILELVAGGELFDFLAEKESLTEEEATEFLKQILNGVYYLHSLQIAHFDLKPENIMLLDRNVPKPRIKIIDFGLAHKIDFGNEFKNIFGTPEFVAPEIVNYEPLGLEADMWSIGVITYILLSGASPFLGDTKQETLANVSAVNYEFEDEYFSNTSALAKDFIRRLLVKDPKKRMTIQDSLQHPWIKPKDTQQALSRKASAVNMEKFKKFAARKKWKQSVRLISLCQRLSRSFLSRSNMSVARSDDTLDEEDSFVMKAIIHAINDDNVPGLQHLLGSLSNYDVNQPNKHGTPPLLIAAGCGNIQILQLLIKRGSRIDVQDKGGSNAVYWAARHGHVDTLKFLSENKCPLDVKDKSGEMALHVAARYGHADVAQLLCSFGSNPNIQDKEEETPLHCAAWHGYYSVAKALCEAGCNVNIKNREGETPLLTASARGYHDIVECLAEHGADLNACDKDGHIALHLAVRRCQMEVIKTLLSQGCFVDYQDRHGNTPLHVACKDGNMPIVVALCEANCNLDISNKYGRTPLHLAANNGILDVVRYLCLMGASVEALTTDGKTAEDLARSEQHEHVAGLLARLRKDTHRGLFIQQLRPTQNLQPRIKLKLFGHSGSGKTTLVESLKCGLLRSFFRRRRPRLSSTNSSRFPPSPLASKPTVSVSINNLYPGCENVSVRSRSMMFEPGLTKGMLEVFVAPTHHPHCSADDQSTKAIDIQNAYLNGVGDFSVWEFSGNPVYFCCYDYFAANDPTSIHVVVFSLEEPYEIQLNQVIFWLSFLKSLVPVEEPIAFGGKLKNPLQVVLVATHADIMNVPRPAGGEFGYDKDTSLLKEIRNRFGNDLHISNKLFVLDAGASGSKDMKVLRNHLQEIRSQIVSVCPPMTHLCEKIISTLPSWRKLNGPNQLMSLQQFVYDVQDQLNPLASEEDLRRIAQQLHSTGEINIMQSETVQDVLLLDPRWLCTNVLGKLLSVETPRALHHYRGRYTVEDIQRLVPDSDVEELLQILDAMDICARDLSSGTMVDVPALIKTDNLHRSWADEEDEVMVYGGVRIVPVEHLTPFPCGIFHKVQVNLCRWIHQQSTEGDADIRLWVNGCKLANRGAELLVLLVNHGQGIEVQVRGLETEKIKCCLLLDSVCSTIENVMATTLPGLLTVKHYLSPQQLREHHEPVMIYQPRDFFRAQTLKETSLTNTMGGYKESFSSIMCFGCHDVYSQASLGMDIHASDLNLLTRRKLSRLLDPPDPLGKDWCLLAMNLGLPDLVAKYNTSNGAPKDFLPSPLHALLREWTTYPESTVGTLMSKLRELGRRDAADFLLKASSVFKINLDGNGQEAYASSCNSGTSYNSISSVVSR

5'-AMP-activated protein kinase catalytic subunit alpha-2 (Homo sapiens), sequence (P54646 whole entry, looked up): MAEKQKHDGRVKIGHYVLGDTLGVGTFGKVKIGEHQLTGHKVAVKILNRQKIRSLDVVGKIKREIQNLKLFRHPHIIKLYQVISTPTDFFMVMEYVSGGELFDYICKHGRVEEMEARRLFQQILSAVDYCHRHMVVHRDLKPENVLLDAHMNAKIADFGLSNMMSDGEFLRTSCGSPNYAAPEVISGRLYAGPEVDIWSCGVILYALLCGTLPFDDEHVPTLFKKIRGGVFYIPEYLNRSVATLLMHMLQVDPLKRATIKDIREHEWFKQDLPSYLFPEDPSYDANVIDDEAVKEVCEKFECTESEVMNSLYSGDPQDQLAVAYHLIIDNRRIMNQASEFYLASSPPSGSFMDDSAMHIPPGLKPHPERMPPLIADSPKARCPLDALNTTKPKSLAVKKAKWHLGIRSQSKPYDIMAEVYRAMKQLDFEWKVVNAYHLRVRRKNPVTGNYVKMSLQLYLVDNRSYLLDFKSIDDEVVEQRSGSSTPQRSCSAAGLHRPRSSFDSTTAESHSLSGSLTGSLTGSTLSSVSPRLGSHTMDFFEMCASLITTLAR
Calcium/calmodulin-dependent protein kinase type II subunit alpha (Homo sapiens), sequence (Q9UQM7 whole entry): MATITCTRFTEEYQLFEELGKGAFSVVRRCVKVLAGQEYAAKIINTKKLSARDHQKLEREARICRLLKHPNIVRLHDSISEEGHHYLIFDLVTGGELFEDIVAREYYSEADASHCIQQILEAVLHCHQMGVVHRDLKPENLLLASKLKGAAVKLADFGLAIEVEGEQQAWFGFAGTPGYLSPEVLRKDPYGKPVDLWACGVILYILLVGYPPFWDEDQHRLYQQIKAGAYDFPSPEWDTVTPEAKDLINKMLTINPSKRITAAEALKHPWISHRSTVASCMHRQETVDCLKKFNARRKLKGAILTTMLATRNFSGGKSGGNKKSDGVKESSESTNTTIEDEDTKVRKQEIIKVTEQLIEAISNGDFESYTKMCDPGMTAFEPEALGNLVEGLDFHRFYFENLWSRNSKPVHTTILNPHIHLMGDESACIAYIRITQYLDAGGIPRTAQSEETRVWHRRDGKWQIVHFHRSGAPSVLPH
Serine/threonine-protein kinase Chk2 (Homo sapiens), sequence (O96017 whole entry): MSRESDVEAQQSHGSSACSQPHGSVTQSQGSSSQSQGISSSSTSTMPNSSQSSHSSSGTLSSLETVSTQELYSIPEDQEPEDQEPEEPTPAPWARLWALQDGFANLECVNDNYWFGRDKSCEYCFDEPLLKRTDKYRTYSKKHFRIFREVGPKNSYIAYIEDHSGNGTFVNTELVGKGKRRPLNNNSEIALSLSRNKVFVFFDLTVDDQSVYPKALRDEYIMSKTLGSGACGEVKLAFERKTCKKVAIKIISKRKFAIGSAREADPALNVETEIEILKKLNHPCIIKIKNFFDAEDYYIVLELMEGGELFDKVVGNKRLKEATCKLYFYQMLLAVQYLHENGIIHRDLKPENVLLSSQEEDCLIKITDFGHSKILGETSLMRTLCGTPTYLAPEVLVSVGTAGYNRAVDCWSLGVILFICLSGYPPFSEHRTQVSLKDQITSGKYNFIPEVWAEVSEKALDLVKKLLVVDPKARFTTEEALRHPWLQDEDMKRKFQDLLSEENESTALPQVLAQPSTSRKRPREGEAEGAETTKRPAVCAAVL
Calcium/calmodulin-dependent protein kinase type II subunit delta (Homo sapiens), sequence (Q13557 whole entry): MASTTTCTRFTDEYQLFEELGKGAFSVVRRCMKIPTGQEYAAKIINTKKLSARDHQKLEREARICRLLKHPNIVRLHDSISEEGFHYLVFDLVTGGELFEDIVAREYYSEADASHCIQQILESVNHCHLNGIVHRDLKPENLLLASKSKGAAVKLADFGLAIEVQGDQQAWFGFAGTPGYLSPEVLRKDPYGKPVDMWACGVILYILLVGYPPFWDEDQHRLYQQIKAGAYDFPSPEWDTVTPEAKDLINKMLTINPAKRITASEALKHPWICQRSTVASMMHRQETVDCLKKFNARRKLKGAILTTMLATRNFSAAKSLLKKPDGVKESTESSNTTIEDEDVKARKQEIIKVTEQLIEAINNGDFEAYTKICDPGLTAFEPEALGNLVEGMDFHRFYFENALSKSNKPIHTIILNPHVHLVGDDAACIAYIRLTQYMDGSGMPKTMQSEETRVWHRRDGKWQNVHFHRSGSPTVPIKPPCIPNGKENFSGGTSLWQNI
Calcium/calmodulin-dependent protein kinase type 1D (Homo sapiens), sequence (Q8IU85 whole entry, looked up): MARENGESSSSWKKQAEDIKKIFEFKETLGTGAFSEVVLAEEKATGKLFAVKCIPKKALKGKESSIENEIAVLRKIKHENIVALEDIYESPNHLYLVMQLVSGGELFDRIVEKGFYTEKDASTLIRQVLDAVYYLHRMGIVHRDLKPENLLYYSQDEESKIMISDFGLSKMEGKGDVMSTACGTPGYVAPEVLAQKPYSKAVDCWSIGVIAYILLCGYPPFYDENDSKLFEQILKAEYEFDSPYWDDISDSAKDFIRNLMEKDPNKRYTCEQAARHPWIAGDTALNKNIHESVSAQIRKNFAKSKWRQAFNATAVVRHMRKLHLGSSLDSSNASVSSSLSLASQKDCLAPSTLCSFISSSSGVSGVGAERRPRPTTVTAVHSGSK

| Compound | inhibition [1] [%] | inhibition [2] [%] | inhibition [3] [%] | inhibition [4] [%] | inhibition [5] [%] | inhibition [6] [%] | inhibition [7] [%] | inhibition [8] [%] | inhibition [9] [%] | inhibition [10] [%] | inhibition [11] [%] | inhibition [12] [%] | inhibition [13] [%] | inhibition [14] [%] | inhibition [15] [%] | inhibition [16] [%] | inhibition [17] [%] | inhibition [18] [%] | inhibition [19] [%] | inhibition [20] [%] |
| --- | --- | --- | --- | --- | --- | --- | --- | --- | --- | --- | --- | --- | --- | --- | --- | --- | --- | --- | --- | --- |
| CC1=C(C(=O)Nc2cc(Cl)c3[nH]ncc3c2)C(c2ccc(C(F)(F)F)cc2)CC(=O)N1 (stereo not given) | 16.3 | 1.17 | 5.4 | 0.02 | 3.03 | 1.64 | 8.61 | -0.28 | 1.73 | 1.03 | 1.21 | 1.82 | 4.42 | -0.37 | 0.15 | 8.32 | 11.4 | 6.46 | 7.48 | 9.05 |
| CCN1CCC(CC(=O)Nc2n[nH]c3nnc(-c4cccc(F)c4F)cc23)CC1 | 5.17 | -1.66 | 1.56 | -0.52 | 3.84 | 2.07 | -0.1 | 1.6 | -1.42 | 3.17 | -0.76 | 2.44 | 0.77 | 2.76 | -0.58 | 1.72 | -1.03 | 1.92 | 0.24 | 3.62 |
| CC(=O)Nc1cccc(C#Cc2cncnc2Nc2ccc(OCc3cccc(F)c3)c(Cl)c2)c1 | 2.19 | 1.95 | 7.23 | 2.55 | 1.82 | 1.34 | 0.36 | 2.97 | 3.77 | 4.42 | 4.52 | 4.28 | 3.37 | 1.57 | 3.24 | -1.89 | -3.6 | -2.67 | -1.77 | -6.34 |
| CS(=O)(=O)CCNCc1ccc(-c2ccc3ncnc(Nc4ccc(OCc5ccccc5)c(C(F)(F)F)c4)c3c2)o1 | 3.87 | -0.55 | -0.02 | 0.14 | 4.02 | 3.18 | 4.31 | 0.11 | 4.44 | 2.86 | -1.78 | 1.83 | 1.77 | -0.46 | -1.2 | 8.46 | 10.8 | 7.47 | 7.84 | 12.8 |
| CNC(=O)c1cncc(/C=C/c2ccccc2Cl)c1 | -0.38 | 4.61 | 4.26 | 0.56 | 8.62 | 0.31 | 8.91 | 0.88 | -1.08 | 1.53 | 1.63 | -0.13 | -0.98 | -3.66 | -4.17 | 1.43 | 3.35 | -0.6 | 1.77 | 2.15 |
| Cc1ccc2c(-c3ccnc(Nc4ccccc4)n3)c(-c3ccc(F)cc3)nn2n1 | 3.36 | 1.74 | 6.31 | 1.47 | 1.77 | 1.27 | 0.62 | 0.93 | 1.34 | 4.27 | 4.16 | 3.9 | 4.15 | -0.02 | 1.87 | 2.71 | 4.19 | 2.15 | 2.4 | 3.42 |
| c1cc(-c2cnn3nc(N4CCOCC4)ccc23)nc(NC2CC2)n1 | 7.62 | 5.42 | 25.6 | 2.4 | 6.62 | 3.67 | 7.84 | 1.69 | 2.68 | 4.7 | 6.53 | 3.77 | 9.6 | 1.3 | 2.07 | 3.63 | 1.64 | 3.07 | 7.4 | 3.51 |
